Results reported in PubChem BioAssay (Tox21).
Results filed as inconclusive are left out. The source made the active and inactive calls. Calls follow the shape of the dose curve; as a rule, active = well fitted curve in the direction sought with a large enough effect in the repeat runs; inconclusive = weak or mixed curves; inactive = no such curve, though single readings can be large; an effect the other way counts as inactive or inconclusive.

What was measured:
[1] = qHTS RealTime-Glo MT Cell Viability Assay in HEK293 cells - 32 hour (AID 1224868); also: top concentration of the series differs between compounds; nearly all actives have a fitted effect of over 50% in size
Method in brief: (§1)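 HEK293 cells seeded with NanoLuc/prosubstrate reagent, rested 5 h at 37 C, then dosed and kept at 37 C up to 40 h. Nonlytic real-time luminescence from viable cells read at 0, 8, 16, 24, 32 and 40 h.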

[2] = A CellTox Green Cytotoxicity Assay to monitor cytotoxicity in HEK293 cells - 0 hour (AID 1224869); also: nearly all actives have a fitted effect of over 50% in size
Method in brief: (§2)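 Fluorescence intensity, read at 0, 8, 16, 24, 32 and 40 h of compound treatment, reflected dye binding to DNA of dead HEK293 cells; compounds (23 nL, DMSO) were added 5 h after plating cells with reagent.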

[3] = qHTS RealTime-Glo MT Cell Viability Assay in HepG2 cells - 40 hour (AID 1224870); also: nearly all actives have a fitted effect of over 50% in size
Method in brief: (§3)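 HepG2 cells mixed with RealTime-Glo MT reagents (NanoLuc plus cell-permeant prosubstrate) were seeded at 600 cells/well, incubated 5 h at 37 C/5% CO2, then pinned with compounds in DMSO; nonlytic luminescence tracked viability during 40 h treatment.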

[4] = A CellTox Green Cytotoxicity Assay to monitor cytotoxicity in HEK293 cells - 40 hour (AID 1224871); also: nearly all actives have a fitted effect of over 45% in size
Method in brief: as §2

[5] = qHTS RealTime-Glo MT Cell Viability Assay in HepG2 cells - 8 hour (AID 1224873); also: nearly all actives have a fitted effect of over 55% in size
Method in brief: as §3

[6] = qHTS RealTime-Glo MT Cell Viability Assay in HEK293 cells - 40 hour (AID 1224874); details: RealTime-Glo luminescence, hits give low values; also: nearly all actives have a fitted effect of over 50% in size
Method in brief: (§4)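 Viable HEK293 cells reduce a cell-permeant prosubstrate; the product diffuses out and is consumed by NanoLuc in the medium to give light. Compounds went in after a 5 h incubation and plates were read over the treatment course.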

[7] = A CellTox Green Cytotoxicity Assay to monitor cytotoxicity in HEK293 cells - 24 hour (AID 1224875); also: series mostly up to about 77 µM; nearly all actives have a fitted effect of over 45% in size
Method in brief: as §2

[8] = A CellTox Green Cytotoxicity Assay to monitor cytotoxicity in HepG2 cells - 16 hour (AID 1224876); also: nearly all actives have a fitted effect of over 45% in size
Method in brief: (§5)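 Using 1536-well format, dye-containing HepG2 suspension was seeded, allowed 5 h at 37 C/5% CO2, dosed by pintool with compounds, positive and negative controls, and imaged for fluorescence across 40 h.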

[9] = qHTS RealTime-Glo MT Cell Viability Assay in HepG2 cells - 32 hour (AID 1224877); also: nearly all actives have a fitted effect of over 55% in size
Method in brief: (§6)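 HepG2 cells (600/well) were dispensed with RealTime-Glo reagents, incubated 5 h at 37 °C, then treated with compounds in DMSO for up to 40 h. Nonlytic NanoLuc luminescence reflecting viable cells was read at each stated time point.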

[10] = A CellTox Green Cytotoxicity Assay to monitor cytotoxicity in HepG2 cells - 24 hour (AID 1224878); also: nearly all actives have a fitted effect of over 45% in size
Method in brief: as §5

[11] = A CellTox Green Cytotoxicity Assay to monitor cytotoxicity in HepG2 cells - 40 hour (AID 1224879); also: nearly all actives have a fitted effect of over 40% in size
Method in brief: as §5

[12] = qHTS RealTime-Glo MT Cell Viability Assay in HEK293 cells - 0 hour (AID 1224880)
Method in brief: as §4

[13] = A CellTox Green Cytotoxicity Assay to monitor cytotoxicity in HepG2 cells - 0 hour (AID 1224882); also: nearly all actives have a fitted effect of over 35% in size
Method in brief: as §5

[14] = A CellTox Green Cytotoxicity Assay to monitor cytotoxicity in HepG2 cells - 32 hour (AID 1224883); also: nearly all actives have a fitted effect of over 50% in size
Method in brief: as §5

[15] = A CellTox Green Cytotoxicity Assay to monitor cytotoxicity in HEK293 cells - 8 hour (AID 1224884); also: nearly all actives have a fitted effect of over 35% in size
Method in brief: as §2

[16] = qHTS RealTime-Glo MT Cell Viability Assay in HepG2 cells - 16 hour (AID 1224885); also: nearly all actives have a fitted effect of over 50% in size
Method in brief: as §6

[17] = qHTS RealTime-Glo MT Cell Viability Assay in HEK293 cells - 24 hour (AID 1224886)
Method in brief: as §1

[18] = qHTS RealTime-Glo MT Cell Viability Assay in HEK293 cells - 8 hour (AID 1224887)
Method in brief: as §4

[19] = qHTS RealTime-Glo MT Cell Viability Assay in HEK293 cells - 16 hour (AID 1224872)
Method in brief: as §1

[20] = A CellTox Green Cytotoxicity Assay to monitor cytotoxicity in HEK293 cells - 32 hour (AID 1224881); also: nearly all actives have a fitted effect of over 40% in size
Method in brief: as §2
% is scaled to controls: 0 for no effect and ±100 for the full control effect.

Cc1ccc(O)c(C(=O)c2ccccc2)c1
inactive: outcome [1] | outcome [2] | outcome [3] | Potency [4] | outcome [5] | max response [6] -5.5% | Potency [7] | Potency [8] | outcome [9] | Potency [10] | Potency [11] | Potency [12] | Potency [13] | Potency [14] | Potency [15] | outcome [16] | outcome [17] | outcome [18]

CCCCCCC(O)CO (stereo not given)
inactive: outcome [1] | outcome [2] | outcome [3] | outcome [19] | outcome [5] | max response [6] 1.68% | Potency [7] | Potency [8] | outcome [9] | Potency [10] | Potency [11] | Potency [12] | Potency [20] | Potency [13] | Potency [14] | Potency [15] | outcome [16] | outcome [17] | outcome [18]

CC(=O)OC/C=C(/C)CCC=C(C)C
inactive: outcome [1] | outcome [2] | outcome [3] | outcome [19] | outcome [5] | max response [6] -1.6% | Potency [7] | Potency [8] | outcome [9] | Potency [10] | Potency [11] | Potency [12] | Potency [20] | Potency [13] | Potency [14] | Potency [15] | outcome [16] | outcome [17] | outcome [18]

C/C=C/C(=O)CCCC
inactive: outcome [1] | outcome [2] | outcome [3] | Potency [4] | outcome [5] | Potency [7] | Potency [8] | outcome [9] | Potency [10] | Potency [11] | Potency [12] | Potency [13] | Potency [14] | Potency [15] | outcome [16] | outcome [17] | outcome [18]

CCCCCCCCC1CO1 (stereo not given)
inactive: outcome [1] | outcome [2] | outcome [3] | Potency [4] | outcome [5] | max response [6] -0.591% | Potency [7] | Potency [8] | outcome [9] | Potency [10] | Potency [11] | Potency [12] | Potency [20] | Potency [13] | Potency [14] | Potency [15] | outcome [16] | outcome [18]

C=CCN1CCc2nc(N)sc2CC1
inactive: outcome [1] | outcome [2] | outcome [3] | Potency [4] | outcome [5] | max response [6] 7.02% | Potency [7] | Potency [8] | outcome [9] | Potency [10] | Potency [12] | Potency [13] | Potency [14] | Potency [15] | outcome [16] | outcome [17] | outcome [18]

CCCCCCCCCCCCCCCC(=O)OC
inactive: activity change, negative = cytotoxic [1] -0.272% [at 15.8 µM] | cytotoxicity [2] -0.154% [at 15.8 µM] | activity change, negative = cytotoxic [3] 16.9% [at 15.8 µM] | cytotoxicity increase [4] -6.02% [at 15.8 µM] | viability change, negative = cytotoxic [5] -11% [at 15.8 µM] | max response [6] -0.62% | activity change [7] -1.12% [at 15.8 µM, hits give high values] | activity change, negative = cytotoxic [9] 6.89% [at 15.8 µM] | cytotoxicity [10] -19.7% [at 15.8 µM] | cytotoxicity increase [11] -22.4% [at 15.8 µM] | activity change, negative = cytotoxicity [12] -3.44% [at 15.8 µM] | cytotoxicity increase [14] -21.5% [at 15.8 µM] | cytotoxicity increase [15] -3.06% [at 15.8 µM] | activity change, negative = cytotoxic [16] -7.62% [at 15.8 µM] | activity change, negative = cytotoxicity [17] -2.1% [at 15.8 µM] | activity change, negative = cytotoxicity [18] 0.781% [at 15.8 µM]

CN(C)CCC[C@@]1(c2ccc(F)cc2)OCc2cc(C#N)ccc21
inactive: outcome [1] | outcome [2] | outcome [3] | Potency [4] | outcome [5] | max response [6] -9.59% | Potency [7] | Potency [8] | outcome [9] | Potency [10] | Potency [11] | Potency [12] | Potency [20] | Potency [13] | Potency [14] | Potency [15] | outcome [16] | outcome [17] | outcome [18]

COc1ccc(Cl)cc1C
inactive: outcome [1] | outcome [2] | outcome [3] | Potency [4] | outcome [5] | Potency [7] | Potency [8] | outcome [9] | Potency [10] | Potency [11] | Potency [12] | Potency [13] | Potency [14] | Potency [15] | outcome [16] | outcome [17] | outcome [18]

N=C(N)N1CCc2ccccc2C1
inactive: activity change, negative = cytotoxic [1] 0.854% [at 6.97 µM] | cytotoxicity [2] -7.02% [at 6.97 µM] | activity change, negative = cytotoxic [3] 0.674% [at 6.97 µM] | cytotoxicity increase [4] -5.28% [at 6.97 µM] | viability change, negative = cytotoxic [5] 0.945% [at 6.97 µM] | max response [6] 0.0826% | activity change [7] -12.7% [at 6.97 µM, hits give high values] | activity change, negative = cytotoxic [9] 0.278% [at 6.97 µM] | cytotoxicity [10] -11.7% [at 6.97 µM] | cytotoxicity increase [11] -14.4% [at 6.97 µM] | activity change, negative = cytotoxicity [12] -0.804% [at 6.97 µM] | cytotoxicity increase [20] -11.6% [at 6.97 µM] | cytotoxicity increase [14] -12.5% [at 6.97 µM] | cytotoxicity increase [15] -15.6% [at 6.97 µM] | activity change, negative = cytotoxic [16] 0.556% [at 6.97 µM] | activity change, negative = cytotoxicity [17] 2.27% [at 6.97 µM] | activity change, negative = cytotoxicity [18] 2.38% [at 6.97 µM]

CC1(C)S[C@@H]2[C@H](NC(=O)Cc3ccccc3)C(=O)N2[C@H]1C(=O)O (tested in a mixture with another compound)
inactive: outcome [1] | outcome [2] | outcome [3] | Potency [4] | outcome [5] | max response [6] -2.11% | Potency [7] | Potency [8] | outcome [9] | Potency [10] | Potency [11] | Potency [20] | Potency [13] | Potency [14] | Potency [15] | outcome [16] | outcome [17] | outcome [18]

O=C1CCCc2c(O)cccc21
inactive: outcome [1] | outcome [2] | outcome [3] | Potency [4] | Potency [7] | Potency [8] | outcome [9] | Potency [10] | Potency [12] | Potency [20] | Potency [13] | Potency [15] | outcome [16] | outcome [17] | outcome [18]

C=CCOC(=O)CCCCCCCC
inactive: outcome [1] | outcome [2] | outcome [3] | Potency [4] | max response [6] 16% | Potency [7] | Potency [8] | outcome [9] | Potency [10] | Potency [12] | Potency [20] | Potency [14] | Potency [15] | outcome [16] | outcome [17] | outcome [18]

CC(C)(O)CCCC1=CCC(C=O)CC1 (stereo not given)
inactive: outcome [1] | outcome [2] | outcome [3] | outcome [19] | outcome [5] | max response [6] -16% | Potency [7] | Potency [8] | outcome [9] | Potency [10] | Potency [11] | Potency [12] | Potency [20] | Potency [13] | Potency [14] | Potency [15] | outcome [16] | outcome [17] | outcome [18]
